target: Neuropilin-1 (Homo sapiens) (UniProt O14786); test: blockers of CendR peptide binding to NRP-1 – biochemical, FP and AlphaScreen panel, dose response (AID 651650); conditions: NRP-1 b1b2 / RPARPAR peptide binding, FP or AlphaScreen; run 1, at 100 µM (top of the series)
Sequence (O14786 whole entry, looked up): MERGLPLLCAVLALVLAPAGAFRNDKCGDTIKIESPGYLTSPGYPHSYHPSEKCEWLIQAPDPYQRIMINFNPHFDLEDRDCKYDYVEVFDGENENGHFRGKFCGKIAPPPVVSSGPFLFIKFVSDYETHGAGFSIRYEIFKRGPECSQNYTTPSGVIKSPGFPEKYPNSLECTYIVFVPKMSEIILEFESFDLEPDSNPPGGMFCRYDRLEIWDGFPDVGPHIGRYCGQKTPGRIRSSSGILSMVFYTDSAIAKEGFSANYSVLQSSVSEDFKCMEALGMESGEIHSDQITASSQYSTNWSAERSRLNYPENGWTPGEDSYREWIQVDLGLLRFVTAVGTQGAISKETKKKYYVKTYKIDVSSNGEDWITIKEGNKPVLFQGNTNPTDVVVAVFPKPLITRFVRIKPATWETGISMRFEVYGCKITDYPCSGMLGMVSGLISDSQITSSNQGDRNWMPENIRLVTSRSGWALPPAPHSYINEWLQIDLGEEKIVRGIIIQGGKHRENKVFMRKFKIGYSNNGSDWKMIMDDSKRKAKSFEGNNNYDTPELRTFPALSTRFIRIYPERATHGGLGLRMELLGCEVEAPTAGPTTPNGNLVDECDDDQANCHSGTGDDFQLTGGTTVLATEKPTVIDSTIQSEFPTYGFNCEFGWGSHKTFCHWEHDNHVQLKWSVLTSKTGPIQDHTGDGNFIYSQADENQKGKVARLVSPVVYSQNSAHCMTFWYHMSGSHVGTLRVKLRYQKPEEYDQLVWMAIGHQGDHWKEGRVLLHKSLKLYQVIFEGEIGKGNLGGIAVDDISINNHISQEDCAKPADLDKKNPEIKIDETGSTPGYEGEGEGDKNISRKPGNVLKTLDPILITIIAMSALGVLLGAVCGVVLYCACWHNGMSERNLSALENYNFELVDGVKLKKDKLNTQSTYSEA

| SMILES | inhibition [%] |
| --- | --- |
| CC(=O)/C(=N\Nc1ccc(Cl)cc1Cl)Sc1cccc2cccnc12 | 24.8 |
| COc1cc(Cn2nnc3ccccc32)cc(Br)c1O | 37.3 |
| Cc1ccc(C(=O)OCC(=O)c2ccc(Cl)s2)s1 | 32 |
| CCCCOc1ccc(C(=O)N/C(=C/C=C/c2ccccc2)C(=O)NCCCO)cc1 | 10.5 |
| NC(=O)C1=C[C@H](c2ccc(Br)cc2)C[C@H](OCc2ccc(CO)cc2)O1 | 36.9 |
| CC(C)Oc1ccc(F)cc1-c1cc(C(=O)NCc2ccc(F)cc2)[nH]n1 | 16 |
| O=C(COc1cc(Cl)c(Cl)cc1Cl)Nc1ccc([N+](=O)[O-])cc1Cl | 38.3 |
| O=c1ccsn1Cc1ccccc1 | 11.6 |
| O=C(NCCN1CCN(C(=O)c2cccc(OC(F)F)c2)CC1)c1cccc(OC(F)F)c1 | 0.403 |
| O=C(CN1C2=NCCN2c2ccccc21)c1ccco1 | 0.0631 |
| CCN(CC)C(=O)C1CCCN(C(=O)Nc2ccc3nsnc3c2)C1 (stereo not drawn) | 21.5 |
| CC(=O)C(=Cc1ccc(Cl)cc1)C(=O)c1ccccc1 | 27.1 |
| Cc1cc(C)n2c(Nc3ccc4c(c3)OCCO4)c(-c3ccccn3)nc2n1 | 6.1 |
| CCCCCCCN1C(Nc2ccccc2)=NC[C@@H]1Cc1ccccc1 | 24.7 |
| COc1ccc(/C=N/NC(=O)c2ccccc2Cl)cc1CSc1nc2ccccc2s1 | 28.7 |
| Cc1cc(C)cc(N(CCC(=O)O)S(=O)(=O)c2ccc3ccccc3c2)c1 | 38.7 |
| O=C(CCCNC(=O)/C(=C\c1ccc(F)cc1)NC(=O)c1ccccc1)OCc1ccccc1 | -33 |
| COc1cccc(-c2ccc3c(c2)N(Cc2ccccc2OC)C(=O)C(C)S3)c1 (stereo not drawn) | -18.6 |
